Measured values taken from PubChem BioAssay (NCI).
The panel holds about 83,000 compounds, 20% with a hit somewhere; the sample as a whole holds those more often.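 Interpretation: 100, growth as untreated; towards 0, rising growth inhibition; 0, no net growth; 0 to -100, cell death. Compounds scoring below 10 were considered active.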 Values without a mark were called inactive. Active and inactive are the calls of the source.

How the values were obtained:
Test in all cases: NCI-60 one-dose screen, 48 h (100 = growth as untreated, 0 = no growth, -100 = all killed)
Conditions in all cases: 10 µM unless noted
SK-MEL-2 melanoma = system: SK-MEL-2 melanoma
EKVX NSCLC = system: EKVX NSCLC
SN12C renal = system: SN12C renal
UO-31 renal = system: UO-31 renal
TK-10 renal = system: TK-10 renal
ACHN renal = system: ACHN renal
CAKI-1 renal = system: CAKI-1 renal
A498 renal = system: A498 renal
CCRF-CEM leukemia = system: CCRF-CEM leukemia
MOLT-4 leukemia = system: MOLT-4 leukemia
RPMI-8226 leukemia = system: RPMI-8226 leukemia
OVCAR-8 ovarian = system: OVCAR-8 ovarian
OVCAR-5 ovarian = system: OVCAR-5 ovarian
OVCAR-4 ovarian = system: OVCAR-4 ovarian
SK-OV-3 ovarian = system: SK-OV-3 ovarian
IGROV1 ovarian = system: IGROV1 ovarian
OVCAR-3 ovarian = system: OVCAR-3 ovarian
HS 578T breast = system: HS 578T breast
NCI/ADR-RES ovarian = system: NCI/ADR-RES ovarian
SR leukemia = system: SR leukemia

Structure (SMILES) | growth (SK-MEL-2 melanoma) | growth (EKVX NSCLC) | growth (SN12C renal) | growth (UO-31 renal) | growth (TK-10 renal) | growth (ACHN renal) | growth (CAKI-1 renal) | growth (A498 renal) | growth (CCRF-CEM leukemia) | growth (MOLT-4 leukemia) | growth (RPMI-8226 leukemia) | growth (OVCAR-8 ovarian) | growth (OVCAR-5 ovarian) | growth (OVCAR-4 ovarian) | growth (SK-OV-3 ovarian) | growth (IGROV1 ovarian) | growth (OVCAR-3 ovarian) | growth (HS 578T breast) | growth (NCI/ADR-RES ovarian) | growth (SR leukemia)
N#Cc1c(NC(=O)c2cccc(C(F)(F)F)c2)sc2c1CCC(=O)C2 | -0.134% (active) | 14.7% | 4.55% (active) | -100% (active) | -5.21% (active) | -93.8% (active) | -85.3% (active) | 94.6% | 6.89% (active) | 3.86% (active) | -9.7% (active) | 10.4% | 12.9% | -80.7% (active) | 3.53% (active) | -50.7% (active) | -46.8% (active) | 1.32% (active) | 7.01% (active) | –
O=C1C(Cl)C(c2ccccc2Cl)N1n1cnnc1 (stereo not drawn) | 102% | 99.8% | 100% | 83.3% | 102% | 96.8% | 85.6% | 93.9% | 98.6% | 101% | 102% | 96.2% | 91.4% | 97.5% | 77.3% | 91.5% | 102% | 87.6% | 106% | –
CCOc1cc(C2C(Cl)C(=O)N2n2cnnc2)ccc1O (stereo not drawn) | 100% | 109% | 98.6% | 86% | 99.1% | 96.7% | 85.3% | 101% | 93.6% | 100% | 103% | 95.5% | 106% | 98.2% | 82.4% | 104% | 96.4% | 88.7% | 100% | –
COc1ccc(-c2nc3sccn3c2/C=C/C(=O)c2c[nH]c3ccccc23)cc1 | 90.9% | 58.3% | 71.7% | 82.7% | 73% | 40.6% | 49.6% | 68.2% | 90.9% | -5.59% (active) | 154% | 63.9% | 63.5% | 42.6% | 79.6% | 79.2% | 68.1% | 74.9% | 59.1% | –
NC(=O)c1c(NC(=O)c2ccc(C(F)(F)F)cc2Cl)sc2c1CCC(=O)C2 | -11.1% (active) | -9.99% (active) | -5.19% (active) | -100% (active) | 6.29% (active) | -91.1% (active) | -82.2% (active) | 61.9% | -1.78% (active) | -12.9% (active) | -22.7% (active) | 10.2% | -41.9% (active) | -74.7% (active) | -6.73% (active) | -39.2% (active) | -57.4% (active) | -7.87% (active) | -13.9% (active) | –
O=S(=O)(Nc1ccsc1-c1nc(-c2ccccc2)no1)c1cc(Cl)cc(Cl)c1 | 105% | 95.6% | 91.3% | 83.2% | 102% | 98.2% | 86.9% | 91.1% | 101% | 104% | 82.6% | 92.4% | 86.5% | 93.8% | 83.3% | 100% | 96.7% | 94.1% | 94% | –
Oc1ccccc1-c1nc2ccccn2c1NCCN1CCOCC1 | 106% | 102% | 97.1% | 89.9% | 94.8% | 95.3% | 86.9% | 89.5% | 94.3% | 97.5% | 93.2% | 100% | 91.6% | 92.2% | 76.5% | 103% | 97.3% | 89.5% | 104% | –
CC[C@@H](C[C@H](CCO)c1ccccc1)c1cc2ccccc2o1 | 81.3% | 103% | 95.8% | 88.8% | 98.8% | 99.1% | 77.4% | 104% | 90.7% | 79.9% | 90.8% | 91% | 96.7% | 85.3% | 93.9% | 97.8% | 95.7% | 93% | 93.1% | –
COc1ccc(/C=N/NC(=O)Cn2c(-c3ccc(S(C)(=O)=O)cc3)nc3cc(Cl)ccc32)cc1 | 21.2% | 25.3% | 27.3% | 43.2% | 36.8% | 30.3% | 42% | 21.4% | 1.56% (active) | 12.9% | 9.21% (active) | 19.7% | 36.8% | 55.5% | 12.6% | 33.3% | -1.53% (active) | 36.8% | 5.86% (active) | –
CCO/C=N/C1=C(C#N)C(c2ccc(OC)cc2)c2c(c3ccccc3n(C)c2=O)O1 (stereo not drawn) | 108% | 101% | 98.9% | 72.8% | 112% | 100% | 89.6% | 111% | 100% | 103% | 102% | 104% | 100% | 98.8% | 99.9% | 101% | 114% | 107% | 108% | –
COc1cccc(-c2nc3sccn3c2-c2ccnc(NCCNS(=O)(=O)c3c(Cl)cccc3Cl)c2)c1 | 74.6% | 55.6% | 60.5% | 24.1% | 68.5% | 44% | 36.3% | 48.6% | 31.1% | 33.7% | 15.1% | 39% | 90.9% | 59.7% | 89.5% | 57.2% | 70.8% | 87.8% | 36.6% | –
CCCCS(=O)(=O)Oc1ccc(-c2nc(C)c(C(=O)OCC)s2)cc1C=O | 97.2% | 92.1% | 57.1% | 57.7% | 68.8% | 62.7% | 63.7% | 77.5% | 15.3% | 32.1% | – | 45.4% | 94.5% | 75.2% | – | 42.6% | 65% | 63.6% | 69% | -14.3% (active)
C=C(C)[C@@H]1CC[C@]2(C(=O)NCC(=O)O)CC[C@]3(C)[C@H](CC[C@@H]4[C@@]5(C)Cc6c([nH]c7ccccc67)C(C)(C)[C@@H]5CC[C@]43C)[C@@H]12 | 92.4% | 84.7% | 72.2% | 55.4% | 103% | 87.4% | 78.5% | 77.2% | 72.8% | 78.4% | 79.8% | 78.4% | 107% | 75.9% | 75.1% | 83.3% | 90.5% | 56.9% | 95.4% | –
NC(=O)c1c(NC(=O)c2ccccn2)sc2c1CCC(=O)C2 | 37.8% | 33.8% | 25.9% | 4.56% (active) | 38.3% | 5.89% (active) | -2.09% (active) | 86.1% | 12.7% | 81.6% | 1.88% (active) | 14.2% | 21.5% | -7.1% (active) | 95.6% | 29.9% | 7.94% (active) | 25.1% | 17.6% | –
C=C1C(=O)O[C@H]2[C@H]1CC/C(Cn1cc(CNCCc3c[nH]c4ccc(Cl)cc34)nn1)=C\CC[C@@]1(C)O[C@@H]21 | 52.3% | 84.1% | 58.6% | 80.1% | 0.209% (active) | 54% | 48.2% | 90% | -29.6% (active) | 0.755% (active) | 9.44% (active) | 59.6% | 83.5% | 41.7% | 72.6% | 2.11% (active) | 11.9% | 83.4% | 102% | –
CC(C)n1nc(C#Cc2cccc(O)c2)c2c(N)ncnc21 | -76.9% (active) | -27.1% (active) | -44.3% (active) | -63.4% (active) | -87.4% (active) | -47.3% (active) | -66.8% (active) | -84.9% (active) | -21% (active) | -36.1% (active) | -46.9% (active) | -36.4% (active) | -43% (active) | -15% (active) | -62.6% (active) | -68.8% (active) | -19.6% (active) | -28.8% (active) | -29.2% (active) | –
